Results taken from ChEMBL document CHEMBL3988442, “University of Dundee, Small-Polar-MMV Screening Library” (2021).
For some assays here: Potency and affinity values are given separately.

What was measured:
Design in all cases: scale not given: direction of the effect not stated beside the values
[1] = molecular target: Protein translocase subunit SecA (Escherichia coli (strain K12)) (UniProt P10408); experiment: Assay to Identify E. coli SecA ATPase Inhibitors; assay type: functional; settings: 30 µM
[2] = molecular target: T1, Ubiquitin-activating enzyme e1, putative (Leishmania donovani (strain BPK282A1)) (UniProt E9BSI1); experiment: Leishmania donovani Ubiquitin Activating Enzyme (LdE1); assay type: functional; settings: 30 µM
T1 sequence (whole entry): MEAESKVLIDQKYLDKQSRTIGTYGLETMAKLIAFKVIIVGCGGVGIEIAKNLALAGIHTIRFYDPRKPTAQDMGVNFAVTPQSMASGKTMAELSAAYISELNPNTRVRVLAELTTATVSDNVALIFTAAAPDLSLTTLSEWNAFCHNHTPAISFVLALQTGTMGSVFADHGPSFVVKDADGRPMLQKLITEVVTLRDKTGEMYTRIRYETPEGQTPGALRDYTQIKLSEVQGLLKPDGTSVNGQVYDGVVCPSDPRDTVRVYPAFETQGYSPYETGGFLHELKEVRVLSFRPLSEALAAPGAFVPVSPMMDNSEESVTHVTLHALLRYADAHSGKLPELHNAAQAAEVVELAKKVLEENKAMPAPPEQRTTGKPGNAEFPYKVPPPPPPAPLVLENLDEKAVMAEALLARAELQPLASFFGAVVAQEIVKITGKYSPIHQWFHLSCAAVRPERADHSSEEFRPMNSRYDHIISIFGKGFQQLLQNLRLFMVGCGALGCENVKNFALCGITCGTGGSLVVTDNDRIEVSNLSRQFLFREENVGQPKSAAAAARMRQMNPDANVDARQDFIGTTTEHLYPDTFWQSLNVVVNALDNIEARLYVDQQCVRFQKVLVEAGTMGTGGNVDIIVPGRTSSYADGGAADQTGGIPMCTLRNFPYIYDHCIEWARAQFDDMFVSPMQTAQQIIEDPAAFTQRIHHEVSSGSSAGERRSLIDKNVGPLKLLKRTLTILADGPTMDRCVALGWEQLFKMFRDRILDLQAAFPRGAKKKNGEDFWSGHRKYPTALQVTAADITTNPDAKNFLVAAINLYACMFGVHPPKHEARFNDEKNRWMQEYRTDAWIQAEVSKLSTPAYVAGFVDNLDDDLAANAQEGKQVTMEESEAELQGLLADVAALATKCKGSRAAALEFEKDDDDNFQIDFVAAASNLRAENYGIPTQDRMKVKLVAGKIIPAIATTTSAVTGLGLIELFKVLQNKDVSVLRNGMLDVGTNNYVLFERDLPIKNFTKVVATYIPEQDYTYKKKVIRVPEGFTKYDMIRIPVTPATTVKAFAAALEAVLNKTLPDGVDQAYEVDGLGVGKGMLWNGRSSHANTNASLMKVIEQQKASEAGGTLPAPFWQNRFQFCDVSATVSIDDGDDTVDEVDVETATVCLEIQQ

[3] = molecular target: AMP-activated protein kinase, AMPK (Homo sapiens) (UniProt P54646+O43741+P54619+Q9UGJ0+Q9Y478+Q13131+Q9UGI9); experiment: AMP-dependent Kinase enzyme assay. An in vitro enzyme assay that detects ADP turnover that is directly proportional to AMPK activity. This uses naive AMPK that is activated during the assay with MK-8722; assay type: functional; settings: 30 µM
[4] = molecular target: Sialic acid-binding Ig-like lectin 9 (Homo sapiens) (UniProt Q9Y336); experiment: Hs-Siglec9 ALPHAscreen SOP 20170721; settings: 10 µM
[5] = test system: Trypanosoma cruzi; experiment: Trypanosoma cruzi phosphomannomutase and mannose-1-phosphate guanylyltransferase assay; assay type: functional; settings: 10 µM
[6] = molecular target: T2, Arginase-2, mitochondrial (Homo sapiens) (UniProt P78540); experiment: in vitro enzyme assay to detect the production of urea directly proportional to the activity of Arginase II; assay type: functional; settings: 33.3 µM; also: in the data most compounds retested in dose-response had high values
T2 sequence (whole entry): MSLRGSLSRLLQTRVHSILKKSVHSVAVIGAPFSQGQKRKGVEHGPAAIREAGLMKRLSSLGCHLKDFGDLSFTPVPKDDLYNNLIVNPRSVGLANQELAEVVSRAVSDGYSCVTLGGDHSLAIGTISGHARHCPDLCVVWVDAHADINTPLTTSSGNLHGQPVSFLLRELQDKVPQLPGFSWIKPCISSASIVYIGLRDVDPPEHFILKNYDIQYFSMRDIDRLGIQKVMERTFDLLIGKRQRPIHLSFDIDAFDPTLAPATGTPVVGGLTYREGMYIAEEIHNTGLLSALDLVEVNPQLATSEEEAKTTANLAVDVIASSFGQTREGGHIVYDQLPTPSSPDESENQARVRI

[7] = molecular target: T3, Proteasome subunit beta (Trypanosoma cruzi) (UniProt O96673); experiment: Trypanosoma cruzi proteasome chymotrypsin-like activity (TcProtChymo) assay.; also: in the data most compounds retested in dose-response had high values; assay type: functional; settings: 9.37 µM
T3 sequence (whole entry): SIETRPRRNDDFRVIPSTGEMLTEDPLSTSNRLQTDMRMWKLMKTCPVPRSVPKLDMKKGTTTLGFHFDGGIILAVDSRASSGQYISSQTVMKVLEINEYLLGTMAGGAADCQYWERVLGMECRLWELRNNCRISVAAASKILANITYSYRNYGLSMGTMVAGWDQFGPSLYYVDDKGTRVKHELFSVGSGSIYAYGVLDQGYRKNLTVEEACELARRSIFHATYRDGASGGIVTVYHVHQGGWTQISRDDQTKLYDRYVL

[8] = organism: Homo sapiens; experiment: To identify inhibition of the IFN signalling (Jak-Stat) pathway via expression of an eGFP reporter gene under the control of an IFN-stimulated response element (ISRE) containing MxA promoter.; assay type: functional; settings: 30 µM
[9] = molecular target: T4, Tyrosyl-tRNA synthetase, putative (Trypanosoma cruzi (strain CL Brener)) (UniProt Q4DSP6); experiment: Trypanosoma cruzi tyrosyl tRNA synthetase (TcYRS) _High Tyrosine SOP; assay type: functional; settings: 30 µM; also: in the data most compounds retested in dose-response had high values
T4 sequence (whole entry): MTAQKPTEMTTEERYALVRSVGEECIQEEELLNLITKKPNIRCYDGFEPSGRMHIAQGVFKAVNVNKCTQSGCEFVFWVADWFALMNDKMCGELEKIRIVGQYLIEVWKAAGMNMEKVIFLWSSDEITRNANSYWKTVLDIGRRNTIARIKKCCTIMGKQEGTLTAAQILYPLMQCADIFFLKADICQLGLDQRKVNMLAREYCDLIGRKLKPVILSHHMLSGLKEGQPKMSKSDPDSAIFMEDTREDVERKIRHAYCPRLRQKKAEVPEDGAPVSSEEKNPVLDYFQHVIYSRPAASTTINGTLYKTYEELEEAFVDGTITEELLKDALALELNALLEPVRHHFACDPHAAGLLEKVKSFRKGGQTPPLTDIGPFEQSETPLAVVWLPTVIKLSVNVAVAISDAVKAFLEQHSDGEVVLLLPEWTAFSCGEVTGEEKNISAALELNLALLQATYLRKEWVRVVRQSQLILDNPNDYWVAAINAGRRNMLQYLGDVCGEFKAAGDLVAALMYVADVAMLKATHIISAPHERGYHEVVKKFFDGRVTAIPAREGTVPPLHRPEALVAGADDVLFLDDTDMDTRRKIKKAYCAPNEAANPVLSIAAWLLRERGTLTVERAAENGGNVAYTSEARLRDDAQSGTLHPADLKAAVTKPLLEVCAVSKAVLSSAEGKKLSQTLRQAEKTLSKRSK

[10] = molecular target: T4, Tyrosyl-tRNA synthetase, putative (Trypanosoma cruzi (strain CL Brener)); experiment: Trypanosoma cruzi tyrosyl tRNA synthetase (TcYRS) SOP; assay type: functional; settings: 30 µM
[11] = molecular target: Chromo domain-containing protein 1 (Saccharomyces cerevisiae (strain ATCC 204508 / S288c) (Baker's yeast)) (UniProt P32657); experiment: ScCHD-1 Enzyme Inhibition Assay; assay type: functional; settings: 30 µM; also: in the data most compounds retested in dose-response had high values
Sequence of Chromo domain-containing protein 1 (Saccharomyces cerevisiae (strain ATCC 204508 / S288c) (Baker's yeast)) (P32657 whole entry, the tested form may be a part): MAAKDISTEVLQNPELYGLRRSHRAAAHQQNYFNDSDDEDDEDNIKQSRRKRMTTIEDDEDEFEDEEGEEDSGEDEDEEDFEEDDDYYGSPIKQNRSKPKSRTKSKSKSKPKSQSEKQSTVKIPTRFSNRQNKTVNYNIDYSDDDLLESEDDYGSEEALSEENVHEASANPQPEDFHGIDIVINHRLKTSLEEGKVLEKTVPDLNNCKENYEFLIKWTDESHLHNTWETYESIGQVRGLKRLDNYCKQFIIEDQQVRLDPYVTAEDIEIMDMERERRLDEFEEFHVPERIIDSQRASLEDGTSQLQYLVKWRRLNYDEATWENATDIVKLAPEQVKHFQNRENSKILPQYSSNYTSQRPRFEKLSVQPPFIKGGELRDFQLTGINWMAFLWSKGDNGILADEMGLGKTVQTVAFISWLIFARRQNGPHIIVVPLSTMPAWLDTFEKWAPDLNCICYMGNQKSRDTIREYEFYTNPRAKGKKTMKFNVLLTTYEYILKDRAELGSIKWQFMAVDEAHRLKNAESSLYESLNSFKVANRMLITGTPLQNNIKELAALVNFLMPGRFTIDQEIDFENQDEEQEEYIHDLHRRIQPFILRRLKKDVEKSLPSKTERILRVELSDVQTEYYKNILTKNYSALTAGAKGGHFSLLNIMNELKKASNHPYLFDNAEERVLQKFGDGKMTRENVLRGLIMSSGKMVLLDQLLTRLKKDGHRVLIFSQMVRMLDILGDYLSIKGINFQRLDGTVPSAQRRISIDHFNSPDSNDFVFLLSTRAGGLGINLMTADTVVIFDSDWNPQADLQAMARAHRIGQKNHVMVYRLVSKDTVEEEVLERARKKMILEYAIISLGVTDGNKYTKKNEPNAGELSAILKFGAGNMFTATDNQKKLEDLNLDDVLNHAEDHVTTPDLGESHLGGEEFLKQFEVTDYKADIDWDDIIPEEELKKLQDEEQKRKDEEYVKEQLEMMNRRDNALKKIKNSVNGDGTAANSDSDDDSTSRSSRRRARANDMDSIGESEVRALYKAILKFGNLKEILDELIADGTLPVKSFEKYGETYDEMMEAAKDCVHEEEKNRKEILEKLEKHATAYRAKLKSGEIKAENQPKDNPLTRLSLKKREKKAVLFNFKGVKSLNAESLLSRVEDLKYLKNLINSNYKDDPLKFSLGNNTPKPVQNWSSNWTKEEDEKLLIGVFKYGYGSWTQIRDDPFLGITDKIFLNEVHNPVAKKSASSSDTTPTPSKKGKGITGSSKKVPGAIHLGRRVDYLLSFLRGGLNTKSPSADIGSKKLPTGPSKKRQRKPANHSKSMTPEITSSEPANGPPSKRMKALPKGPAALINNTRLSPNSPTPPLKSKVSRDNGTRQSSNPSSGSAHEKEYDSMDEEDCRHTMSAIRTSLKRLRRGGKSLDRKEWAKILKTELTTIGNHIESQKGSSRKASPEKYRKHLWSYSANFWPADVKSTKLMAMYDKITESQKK

Sequence of Protein translocase subunit SecA (Escherichia coli (strain K12)) (P10408 whole entry): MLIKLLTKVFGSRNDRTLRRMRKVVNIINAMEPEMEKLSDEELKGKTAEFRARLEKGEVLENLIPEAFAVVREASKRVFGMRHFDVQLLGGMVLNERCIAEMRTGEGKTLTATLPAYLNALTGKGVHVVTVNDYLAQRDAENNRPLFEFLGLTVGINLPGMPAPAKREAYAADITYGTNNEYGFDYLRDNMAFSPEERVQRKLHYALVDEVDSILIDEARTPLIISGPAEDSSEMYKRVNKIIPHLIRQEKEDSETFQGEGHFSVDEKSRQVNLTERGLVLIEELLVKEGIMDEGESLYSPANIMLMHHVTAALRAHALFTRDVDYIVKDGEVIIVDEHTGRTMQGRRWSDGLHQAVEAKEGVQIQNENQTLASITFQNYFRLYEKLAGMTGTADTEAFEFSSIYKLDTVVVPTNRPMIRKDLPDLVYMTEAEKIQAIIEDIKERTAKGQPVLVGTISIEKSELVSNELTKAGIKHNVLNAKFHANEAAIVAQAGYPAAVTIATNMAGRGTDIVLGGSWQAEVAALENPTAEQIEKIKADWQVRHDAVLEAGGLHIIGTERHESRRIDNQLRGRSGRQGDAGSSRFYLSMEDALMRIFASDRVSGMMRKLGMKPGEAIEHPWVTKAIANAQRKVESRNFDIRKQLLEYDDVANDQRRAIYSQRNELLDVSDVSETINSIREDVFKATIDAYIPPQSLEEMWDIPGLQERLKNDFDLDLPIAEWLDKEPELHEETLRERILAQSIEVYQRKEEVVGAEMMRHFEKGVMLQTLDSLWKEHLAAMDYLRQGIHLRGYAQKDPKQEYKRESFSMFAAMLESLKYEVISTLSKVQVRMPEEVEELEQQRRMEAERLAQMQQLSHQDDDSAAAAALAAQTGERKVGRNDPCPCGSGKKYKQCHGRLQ
Sequence of Sialic acid-binding Ig-like lectin 9 (Homo sapiens) (Q9Y336 whole entry): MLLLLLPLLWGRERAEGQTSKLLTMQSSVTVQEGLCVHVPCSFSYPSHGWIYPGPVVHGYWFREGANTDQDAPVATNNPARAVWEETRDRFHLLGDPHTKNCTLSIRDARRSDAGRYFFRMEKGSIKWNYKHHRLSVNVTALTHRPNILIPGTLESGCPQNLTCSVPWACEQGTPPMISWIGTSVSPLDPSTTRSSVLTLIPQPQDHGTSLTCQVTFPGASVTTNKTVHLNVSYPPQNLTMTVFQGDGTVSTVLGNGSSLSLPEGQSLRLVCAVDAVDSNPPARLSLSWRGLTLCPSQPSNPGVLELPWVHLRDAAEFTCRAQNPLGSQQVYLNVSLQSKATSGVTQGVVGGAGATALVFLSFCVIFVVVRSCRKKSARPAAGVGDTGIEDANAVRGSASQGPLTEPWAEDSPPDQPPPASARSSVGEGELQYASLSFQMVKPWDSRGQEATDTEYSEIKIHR

SMILES	Percent Effect [1]	Percent Effect [2]	Percent Effect [3]	Percent Effect [4]	Percent Effect [5]	Percent Effect [6]	Percent Effect [7]	Percent Effect [8]	Percent Effect [9]	Percent Effect [10]	Percent Effect [11]
CN(C)C(=O)CN(C)C(=O)c1cnc(Cc2ccc(F)cc2)s1	-5.52%	0%	-1.38%	-1.9%	-1.07%	3.12%	17.8%	-4.01%	0.546%	8.64%	-7.08%
CCc1nnc2n1CCN(C(=O)c1cc(Br)c[nH]1)C2	-5.48%	23.4%	-0.82%	9.55%	8.05%	-1.78%	13%	-20.8%	9.71%	19.5%	-10.3%
CCOCCCC(=O)NCc1cn2cc(Br)ccc2n1	-1.32%	7.89%	1.23%	-4.68%	-1.66%	0%	24.1%	-9.79%	6.38%	15.6%	-2.98%
O=C(Nc1ccnc(OC2CCOC2)c1)C1CCC1 (configuration not stated)	-2.23%	-4.17%	-0.181%	4.31%	-6.32%	1.32%	13.3%	5.01%	-2.1%	-5.13%	6.48%
COCC1c2c(cnn2CC2CCOCC2)CCN1Cc1ccoc1 (configuration not stated)	-3.48%	8.11%	4.63%	0.649%	1.76%	4.17%	16%	-5.7%	10.9%	11%	-3.93%
Cn1cnnc1C1CCCN(C(=O)c2ccc3c(c2)OCCCO3)C1 (configuration not stated)	-6.73%	18.2%	-5.65%	-3.72%	3.04%	0.21%	15.3%	-4.88%	4.76%	23.5%	-15.9%
Cc1nc(C)n(C2CCCN(C(=O)c3cnc[nH]3)C2)n1 (configuration not stated)	-4.48%	-2.7%	-9.26%	8.79%	-4.43%	2%	-2.7%	0.378%	-5.42%	1.24%	6.8%
Cc1cccc(CN2CCc3ncnc(N4CCOCC4)c3CC2)n1	-4.12%	-5.48%	1.75%	-1.38%	-1.39%	3.59%	4.2%	20.4%	-1.04%	1.24%	-0.552%
Cn1cc(N2CCC3(CCN(S(=O)(=O)C4CC4)C3)C2=O)cn1 (configuration not stated)	-2.28%	-2.67%	0.251%	0.236%	2.32%	-37.5%	8.55%	0.388%	1.04%	5%	-4.63%
CC1=Nc2c(c(=O)[nH]n2C(C)C)C(c2ccc(F)c(F)c2)S1 (configuration not stated)	-5.53%	-6.67%	8.28%	12.2%	-0.197%	1.58%	9.8%	34%	18%	20.5%	2.07%
CCCc1n[nH]c(C2CN(CCCS(C)(=O)=O)CCO2)n1 (configuration not stated)	-5.31%	11.4%	0.105%	-1.3%	1.13%	2.37%	14.1%	1.09%	5.21%	10.1%	-22.8%
Cc1ccccc1-c1cncc(C2CCN(C)CC2)n1	-3.38%	-6.76%	8.25%	2.29%	5.73%	-1.62%	-0.624%	-1.24%	5.38%	3.9%	-11.8%
OCCC1CN(C2CCC2)CCN1C1CCCC1 (configuration not stated)	-3.14%	-1.39%	-6.25%	-1.98%	7.87%	-1.77%	2.28%	-37%	1.05%	7.69%	3.1%
COCCOc1ccc(NC(=O)N2CCCC2c2cc(C)no2)cn1 (configuration not stated)	-4.97%	0%	0.449%	5.01%	-0.686%	-1.05%	5.74%	9.34%	5.71%	2.35%	-14.1%
CCCNC(=O)c1sc(Nc2ccc(Cl)cn2)nc1C	-0.647%	17.3%	-1.88%	-4.2%	4.13%	-0.88%	13.5%	-1.08%	7.41%	7.69%	-6.09%
Cc1c(C(=O)NCC(C)C)nnn1-c1cccc2c1CCN(C)C2	-4.34%	2.63%	0.913%	2.87%	-0.682%	-2.37%	11.2%	18.4%	5.32%	15.6%	-0.534%
CNC(=O)Cc1ccc(NC(=O)NC(C)C(C)C)cc1 (configuration not stated)	-2.02%	10.5%	3.68%	1.41%	1.66%	0%	8.53%	-8.18%	4.25%	15.6%	-3.23%
O=C([C@H]1COC[C@H]2CN(Cc3ccco3)C[C@H]21)N1CCCO1	-7.92%	18.7%	-1.75%	0.139%	4.63%	-47.9%	4.62%	-0.652%	6.25%	15%	-6.91%
CS(=O)(=O)NC1CCc2c(ccc(=O)n2CC2CC2)C1 (configuration not stated)	-2.67%	10.7%	7.1%	2.38%	-3.54%	2.56%	10.7%	-2.08%	6.38%	14.1%	0.517%
Cc1cccc(NC(=O)Cn2ncc(SCC(N)=O)c(Cl)c2=O)c1C	-3.9%	5.48%	4.95%	-15.5%	-4.31%	3.18%	22.5%	17.6%	5.38%	5%	79.5%
NC(=O)C1CCN(C(=O)CCn2ccc3cc(Br)ccc32)CC1	-0.921%	4.17%	-4.65%	21.5%	2.43%	14.6%	2.63%	-3.52%	3.16%	2.56%	-4.07%
Cn1cc(CN2CCc3nc(-c4ccccn4)nc(O)c3C2)cn1	-7.26%	2.67%	-8.66%	8.08%	6.69%	-3.96%	-0.617%	-0.651%	10.6%	29.5%	-10.9%
